We go through nine compounds from PubChem BioAssay (NCATS).

Inconclusive results are not listed. Calls of active or inactive are those of the source. Unless noted, how the calls were made is not given here.

The nature of test [1]: qHTS profiling of the MIPE4 collection as inhibitors of Plasmodium falciparum (3D7) proliferation (AID 743344).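 Further: scaled between DMSO vehicle wells and 0.29 µM artemisinin as full inhibition.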 The settings on record: P. falciparum 3D7 in erythrocytes, SYBR Green DNA fluorescence, 72 h; at 28.5 µM unless noted. Summed up: (§1)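 Erythrocytes infected with P. falciparum (0.3% parasitemia, 2.5% hematocrit) incubated with compounds 72 h at 37 C, 5% CO2. Lysis with saponin/Triton buffer containing SYBR Green I, overnight at room temperature in the dark; DNA fluorescence (485/535 nm) normalised to 0.29 uM artemisinin and DMSO.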
(Quantitative high-throughput screening tests each substance at several concentrations.)

The nature of test [2]: qHTS profiling of the MIPE4 collection as inhibitors of Plasmodium falciparum (DD2) proliferation (AID 743345). Conditions: P. falciparum Dd2 in erythrocytes, SYBR Green DNA, 72 h; at 28.5 µM unless noted. The essentials: as §1
Test [3] can be described thus: qHTS profiling of the MIPE4 collection as inhibitors of Plasmodium falciparum (DD2) proliferation (Rep 2) (AID 743346). Conditions: P. falciparum Dd2 in erythrocytes, SYBR Green DNA, 72 h; at 28.5 µM unless noted. The essentials: as §1
The nature of test [4]: qHTS profiling of the MIPE4 collection as inhibitors of Plasmodium falciparum (HB3) proliferation (AID 743347).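 Further: plate controls were DMSO vehicle wells for no effect and artemisinin wells for full effect.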 Conditions: P. falciparum HB3 in erythrocytes, SYBR Green DNA, 72 h; at 28.5 µM unless noted. The essentials: as §1
A short description of test [5]: High-throughput drug toxicity screening in the BPDCN cell line Gen2.2 (AID 1224824). Conditions: Gen2.2 BPDCN cells; at 45.8 µM (top of the series) unless noted. The essentials:
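Seed 500 exponentially growing Gen2.2 cells/well; add compounds by pin tool; incubate 48 h, 37 °C, 5% CO2; add CellTiter-Glo, 15 min RT; read luminescence. % activity vs DMSO (100%) and bortezomib (0%).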

A short description of test [6]: High-throughput drug toxicity screening in the BPDCN cell line Cal-1 (AID 1224825). Conditions: Cal-1 BPDCN cell viability, qHTS; at 45.8 µM (top of the series) unless noted. The essentials:
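Cal-1 cells, 500 per well in phenol-red-free RPMI with 10% FBS, exposed to compounds for 48 hours at 37C, 5% CO2. Viability read by CellTiter-Glo luminescence; percent activity normalized to DMSO (100%) and 9.2 uM bortezomib final (0%).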

Test [7] in a line: qHTS assay for measurement of the activity of small molecule inhibitors on Zika virus induced Caspase-3 activity in human iPSC derived neural progenitor cells (hNPCs) (AID 1224857; active means well fitted curve in the direction sought with a large enough effect; an effect the other way counts as inactive or inconclusive; further: % of control where 0% means no effect; nearly all actives have a fitted effect of over 65% in size). The essentials: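 Caspase-3/7 induction by a 6-hour ZIKV infection was quantified with a luminescent Caspase-Glo 3/7 reagent incubated 30 minutes at room temperature. Compounds were preincubated with hNPCs for 1 hour; inhibition was calculated against uninfected and infected control wells.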

The nature of test [8]: qHTS assay for measurement of the activity of small molecule inhibitors on Zika virus induced Caspase-3 activity in human astrocytoma cells (AID 1224859; active means well fitted curve in the direction sought with a large enough effect; an effect the other way counts as inactive or inconclusive;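 further: plate controls were ZIKV-infected untreated cells for no effect and uninfected cells for full effect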). The essentials: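 In SNB-19 cells plated at 250 cells/well and grown 16-20 h, compounds were applied 1 h before ZIKV (2 FFU/cell). Six hours later caspase-3/7 luminescence was recorded.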
Test [9] can be described thus: qHTS Screen of the MIPE 4.0 Collection Against Ewings Sarcoma (RDES) (AID 1259252; active means well fitted curve in the direction sought with a large enough effect; an effect the other way counts as inactive or inconclusive; further: nearly all actives have a fitted effect of over 35% in size; further: potency means the concentration at half of the fitted maximal effect). Summed up: (§2)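 Viability screen: 48 h incubation at 37C, 95% humidity, 5% CO2 with serially titrated compound, followed by CellTiter-Glo readout.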
The nature of test [10]: qHTS Screen of the MIPE 4.0 Collection Against Ewings Sarcoma (TC32) (AID 1259256; active means well fitted curve in the direction sought with a large enough effect; an effect the other way counts as inactive or inconclusive; further: nearly all actives have a fitted effect of over 45% in size; further: potency means the concentration at half of the fitted maximal effect). The essentials:
as §2

The nature of test [11]: qHTS assay to identify small molecule inhibitors of chordoma cells - UCH-1 (AID 1259355; active means well fitted curve in the direction sought with a large enough effect; an effect the other way counts as inactive or inconclusive; further: on the % scale 0 is the no-effect control and ±100 the full control effect; nearly all actives have a fitted effect of over 55% in size). Summed up:
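Cells (800/well) were seeded and left overnight at 37 C, 5% CO2, then treated with drugs at 15 concentrations plus a combination mix of auranofin, camptothecin, doxorubicin, rubitecan and topotecan. Viability after 48hr was read by CellTiter-Glo luminescence.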

The nature of test [12]: qHTS profiling for inhibitors of Plasmodium falciparum (HB3) proliferation (AID 743324; active means well fitted curve in the direction sought with a large enough effect; an effect the other way counts as inactive or inconclusive;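 further: 100% = DMSO vehicle wells and 0% = artemisinin-treated control wells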). The settings on record: Plasmodium falciparum HB3 blood-stage proliferation; at 28.7 µM (top of the series) unless noted. Summed up: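 P. falciparum HB3 grown in erythrocytes (0.3% parasitemia, 2.5% hematocrit final) with compound for 72 h at 37 C, 5% CO2. Parasite DNA detected by SYBR Green after saponin/triton lysis overnight; normalized to 0.29 uM artemisinin and DMSO.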

A short description of test [13]: Identifying Small Molecule Inhibitors of Pancreatic Cancer Stem Cells (A2780, Spheroid) (AID 1259357; active means well fitted curve in the direction sought with a large enough effect; an effect the other way counts as inactive or inconclusive;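 further: compound exposure lasted 48 h before the ATP luminescence read; 100% = DMSO treated cells and 0% = wells without cells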). Conditions: Potency: A2780 spheroid viability. Summed up: (§3)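 After a 4 h attachment period, compounds were pinned into wells and cultures held 48 h under standard incubator conditions. Viability was then measured as CellTiter-Glo luminescence following 10 min at room temperature.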

The nature of test [14]: Identifying Small Molecule Inhibitors of Pancreatic Cancer Stem Cells (SN12C, Adherent) (AID 1259358; active means well fitted curve in the direction sought with a large enough effect; an effect the other way counts as inactive or inconclusive;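 further: cell survival measured after 48 h of compound exposure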). Summed up:
(§4)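 Monolayer and spheroid cultures are compared. Spheroids form over 14 days in stem cell medium on hydrogel-coated low-attachment plates, then are exposed to compound for 48 h before CellTiter-Glo luminescence.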

The nature of test [15]: Identifying Small Molecule Inhibitors of Pancreatic Cancer Stem Cells (SN12C, Spheroid) (AID 1259360; active means well fitted curve in the direction sought with a large enough effect; an effect the other way counts as inactive or inconclusive;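 further: 100% = DMSO-treated cells and 0% = wells without cells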). The settings on record: Potency: SN12C spheroid viability. The essentials: as §3
A short description of test [16]: Identifying Small Molecule Inhibitors of Pancreatic Cancer Stem Cells (A278, Adherent) (AID 1259361; active means well fitted curve in the direction sought with a large enough effect; an effect the other way counts as inactive or inconclusive;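 further: viability read after 48 h compound exposure; 100% = DMSO-treated cells and 0% = cell-free media-only wells; nearly all actives have a fitted effect of over 35% in size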). The essentials:
as §4

Take `N#CC(c1ccc(Cl)cc1)c1c(Cl)cc(-n2ncc(=O)[nH]c2=O)cc1Cl` (stereo unspecified): the parasite growth, % of DMSO control in test [1] was 19.5%. For the same compound, the parasite growth remaining, % of DMSO control (lower = more inhibition) in test [2] was determined as 10.7%. Besides, the parasite growth, % of control (lower = inhibition) in [3] worked out at 10.2%. In test [4], this compound showed a growth, % of control of 7.09%. The cell viability, % of control (lower = more cytotoxic) in test [5] was determined as 69.2%. Moreover, the viability (% of control) in test [6] is 12.7%. In addition, the Potency entry in test [7], in [8] and in test [10] was “inactive” throughout. For the same compound, the Potency in test [9] is 26.4 µM (active). The compound was classed as inactive in test [11].
Turning to `C[C@H]1COC2=C1C(=O)C(=O)c1c2ccc2c1CCCC2(C)C`, the parasite growth, % of DMSO control in test [1] came out at 5.99%. For the same compound, the parasite growth remaining, % of DMSO control (lower = more inhibition) in [2] stood at 12.1%. Also, the parasite growth, % of control (lower = inhibition) in [3] was 15.5%. Also, the growth, % of control in test [4] worked out at 9.95%. For the same compound, the cell viability, % of control (lower = more cytotoxic) in test [5] was 23.4%. In [6], the viability (% of control) was 56.6%. The Potency entry in test [7] and in test [8] was “inactive” in each case. Also, the values for the Potency in test [9] and in test [10] were 20.9 µM (active) and 23.5 µM (active), respectively.
With `OC[C@H]1O[C@@H](OCCc2ccc(O)cc2)[C@H](O)[C@@H](O)[C@H]1O`, in test [1], the parasite growth, % of DMSO control was determined as 97.9%. In addition, the parasite growth remaining, % of DMSO control (lower = more inhibition) in test [2] came out at 103%. In [3], the parasite growth, % of control (lower = inhibition) came to 131%. Besides, the cell viability, % of control (lower = more cytotoxic) in test [5] came out at 106%. Moreover, in [6], the viability (% of control) came out at 96.6%. In addition, the Potency entry in test [7] and in [8] was “inactive” each time. In addition, the Potency in [9] was 23.5 µM (active).
Take `CC(=O)Nc1cccc(-n2c(=O)n(C3CC3)c(=O)c3c(Nc4ccc(I)cc4F)n(C)c(=O)c(C)c32)c1`: in test [12], the remaining proliferation (% of control), lower = more inhibition was -0.298%. For the same compound, the parasite growth, % of DMSO control in test [1] stood at 5.62%. Also, the parasite growth remaining, % of DMSO control (lower = more inhibition) in [2] is 6.3%. The parasite growth, % of control (lower = inhibition) in test [3] stood at 9.44%. For the same compound, the cell viability, % of control (lower = more cytotoxic) in test [5] is 11.2%. Moreover, the viability (% of control) in [6] worked out at 7.97%. Further, the Potency entry in [7], in test [8] and in [13] was “inactive” in each case. In test [9], the Potency is 20.9 µM (active).
In the case of `O=C1CN2Cc3c(ccc(Cl)c3Cl)N=C2N1`, in test [12], the remaining proliferation (% of control), lower = more inhibition is 46.3%. The compound also had a parasite growth, % of DMSO control in [1] of 82.8%. The parasite growth remaining, % of DMSO control (lower = more inhibition) in [2] came out at 91.6%. The parasite growth, % of control (lower = inhibition) in test [3] was 85.1%. This compound also gave a growth, % of control in test [4] of 85.4%. In [5], the cell viability, % of control (lower = more cytotoxic) turned out to be 198%. Also, the viability (% of control) in test [6] was determined as 96.9%. Besides, the Potency result in test [7] and in test [8] was “inactive” in each case. The Potency in [9] and in test [10] was 23.5 µM (active) in each case.
As for `O=C1C(CCC(O)c2ccc(F)cc2)C(c2ccc(O)cc2)N1c1ccc(F)cc1` (stereo unspecified), the remaining proliferation (% of control), lower = more inhibition in [12] came to 64.8%. Moreover, in test [2], the parasite growth remaining, % of DMSO control (lower = more inhibition) was 77%. Further, the parasite growth, % of control (lower = inhibition) in test [3] is 36.6%. The growth, % of control in [4] came out at 33.2%. For the same compound, the cell viability, % of control (lower = more cytotoxic) in test [5] turned out to be 88.9%. Besides, in [6], the viability (% of control) amounted to 93.3%. For the same compound, the Potency entry in test [7], in test [8], in test [9], in test [10], in [13] and in [14] was “inactive” in each case. In test [15], the Potency result is “inactive”.
In the case of `CCCCOCCOc1nc(-c2ccc(C(=O)O)c(F)c2)sc1C`, the remaining proliferation (% of control), lower = more inhibition in test [12] worked out at 57%. The same compound showed a parasite growth, % of DMSO control in [1] of 81.5%. Also, the parasite growth remaining, % of DMSO control (lower = more inhibition) in test [2] is 98.4%. Also, the parasite growth, % of control (lower = inhibition) in test [3] turned out to be 80.5%. In addition, the cell viability, % of control (lower = more cytotoxic) in test [5] came to 594%. The viability (% of control) in test [6] turned out to be 73.8%. Besides, the Potency entry in [7], in test [8], in [13], in [14] and in [15] was “inactive” throughout. In addition, in [9], the Potency was 20.9 µM (active). Besides, the IC50 (viability decrease) entry in test [16] is “inactive”.
Compound `CCC(c1ccc(O)cc1)C(CC)c1ccc(O)cc1` (stereo unspecified) displayed a parasite growth, % of DMSO control in test [1] of 84.9%. The parasite growth remaining, % of DMSO control (lower = more inhibition) in test [2] was 90%. Besides, the parasite growth, % of control (lower = inhibition) in test [3] was 75%. This compound also displayed a growth, % of control in test [4] of 106%. For the same compound, the cell viability, % of control (lower = more cytotoxic) in [5] worked out at 149%. The viability (% of control) in [6] was 104%. Further, the Potency entry in [7] and in test [8] was “inactive” each time. In addition, the Potency in test [9] is 0.743 µM (active); in [10], 1.48 µM (active).
As for `COc1ccc2ccc(=O)oc2c1CC=C(C)C`, in test [1], the parasite growth, % of DMSO control was 94.2%. For the same compound, in [2], the parasite growth remaining, % of DMSO control (lower = more inhibition) stood at 15.6%. The parasite growth, % of control (lower = inhibition) in test [3] was found to be 73.4%. Also, in [4], the growth, % of control was determined as 80.3%. Also, the cell viability, % of control (lower = more cytotoxic) in test [5] worked out at 124%. For the same compound, the viability (% of control) in test [6] amounted to 97.4%. Further, the Potency result in [7], in test [8] and in test [10] was “inactive” in each case. For the same compound, in test [9], the Potency was 23.5 µM (active).
